Screens: PubChem BioAssay, Broad Institute
DUX4 txn inh – DUX4-mediated transcription inhibition | 293T-iDUX4 ZSCAN4-Gaussia luciferase reporter, 24 h; hits give low values | activity change, negative = inhibition, % (no concentration beside the values) | 0.8% of 37,000 active;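 active = mean inhibition of at least 10% in the main channel, exceeding the control channel by a set limit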
Hits are given with their value; 0 = inactive; ! = a repeat was not active. Many of the other results were omitted from the sample, so hits are more common in it than they were.

SMILES	DUX4 txn inh
COc1cccc(CN2[C@@H](CO)[C@@H](c3ccccc3)C23CN(C(=O)C2CC2)C3)c1	0
O=C(c1ccncc1)N1C[C@H]2[C@@H](c3ccccc31)[C@@H](CO)N2C(=O)c1ccccc1F	0
COc1ccccc1CN1[C@@H]2c3cccc(=O)n3C[C@H]1[C@H](CO)[C@H]2C(=O)N1CCc2ccccc2C1	0
COc1ccc2c3c(n(C)c2c1)[C@@H](CO)N(CC1CC1)CC31CN(S(=O)(=O)c2cn(C)cn2)C1	0
CC(C)(O)C#Cc1ccc([C@H]2[C@@H](CO)N3CCCCN(Cc4ccccc4F)C[C@@H]23)cc1	0
C[C@H](O)C#Cc1ccc([C@@H]2[C@H](CO)N3CCCCN(S(=O)(=O)c4ccccc4)C[C@@H]23)cc1	0
COc1cc(CN2C[C@@H]3N[C@H](C2)C3c2ccc(-c3cncnc3)cc2)cc(OC)c1 (some centres undefined)	0
C[C@H](O)C#Cc1ccc([C@H]2[C@H]3CN(S(=O)(=O)c4ccccc4)CCCCN3[C@H]2CO)cc1	0
COCC(=O)N1[C@H](CO)[C@@H]2c3ccccc3N(C(=O)c3ccccc3F)C[C@@H]21	0
COCC(=O)N1CC2(C1)CN(Cc1ccccc1Cl)[C@H](CO)c1[nH]c3cc(OC)ccc3c12	0
O=S(=O)(c1ccccc1)N1CCCCN2[C@H](CO)[C@H](c3ccc(C#CC4CCCC4)cc3)[C@@H]2C1	0
C/C=C/c1ccc2c(c1)O[C@@H](CN(C)CC1CCOCC1)[C@@H](C)CN([C@@H](C)CO)S2(=O)=O	0
O=S(=O)(c1ccccc1)N1CCCCN2[C@H](C1)[C@@H](c1ccc(C#Cc3cccnc3)cc1)[C@@H]2CO	0
COc1cccc(C(=O)Nc2ccc3c(c2)C(=O)N(C)[C@@H]2CC[C@@H](CC(=O)NCc4ccc(F)cc4)O[C@@H]2CO3)c1	0
CC(C)(O)C#Cc1ccc([C@@H]2[C@@H](CO)N3CCCCN(Cc4ccccc4F)C[C@@H]23)cc1	0
COc1cccc(CN2[C@@H](CO)[C@@H](c3ccccc3)C23CN(Cc2ccccc2OC)C3)c1	-38.2
C[C@@H]1CN([C@@H](C)CO)S(=O)(=O)c2ccc(-c3cccc(F)c3)cc2O[C@H]1CN(C)S(=O)(=O)c1ccccc1	0
Cc1ccccc1-c1ccc([C@@H]2[C@@H](CO)N3CCCCN(C(=O)NC4CCCC4)C[C@H]23)cc1	0
COc1ccc2c3c([nH]c2c1)[C@H](CO)N(Cc1ccccc1F)CC31CN(S(C)(=O)=O)C1	-44.7
CC(C)(O)C#Cc1ccc([C@H]2[C@H]3CN(Cc4ccccc4F)CCCCN3[C@H]2CO)cc1	0
O=S(=O)(c1ccccc1)N1CCCCN2[C@H](C1)[C@H](c1ccc(C#CC3CCCC3)cc1)[C@@H]2CO	-26.4
O=S(=O)(c1ccc(F)cc1)N1CCCCN2[C@H](C1)[C@@H](c1ccc(C#CC3CC3)cc1)[C@@H]2CO	0
O=C(Nc1ccc(F)cc1)N1C[C@@H]2N[C@H](C1)C2c1ccc(-c2cccnc2)cc1 (some centres undefined)	-37.3!
O=C(C[C@@H]1CC[C@@H]2[C@H](COC[C@@H](O)CN2C(=O)c2ccccc2F)O1)N1CCCCC1	0
O=S(=O)(c1ccccc1)N1[C@@H]2CNC[C@H]1C2c1ccc(-c2cccnc2)cc1 (some centres undefined)	-11.5!
SMILES	DUX4 txn inh
COc1ccc2c3c(n(C)c2c1)[C@@H](CO)N(Cc1ccc2c(c1)OCO2)CC31CN(C(C)=O)C1	0
OC[C@H]1[C@@H](c2ccc(C#Cc3cccnc3)cc2)[C@H]2CN(Cc3ccccc3F)CCCCN21	-42.7
O=C([C@@H]1[C@@H](CO)[C@@H]2Cn3c(cccc3=O)[C@@H]2N1Cc1cocn1)N1CCC(Cc2ccccc2)CC1	0
O=C(Nc1ccccc1F)N1CCCCN2[C@H](C1)[C@H](c1ccc(C#Cc3cccnc3)cc1)[C@@H]2CO	0
O=S(=O)(c1ccc(-c2ccccc2)cc1)N1C[C@@H]2N[C@H](C1)C2c1ccc(-c2ccncc2)cc1 (some centres undefined)	-32.8
O=C(C1CCCC1)N1CC2(C1)[C@@H](c1ccccc1)[C@H](CO)N2Cc1ccccc1F	0
CN(C)C(=O)c1ccc(-c2ccc([C@@H]3[C@@H](CO)N4CCCCN(CCC(F)(F)F)C[C@H]34)cc2)cc1	0
CCNC(=O)c1cc2c(c(-c3cccc(-c4cccnc4)c3)n1)[C@H](CCO)N(S(C)(=O)=O)C2	0
COCC(=O)N1[C@@H](C#N)[C@@H](c2ccccc2-c2ccccc2)[C@@H]1CO	0
CC(C)[C@@H]1COCc2cn(nn2)CCC[C@H](C)C(=O)N1	0
C/C=C/c1ccc([C@H]2[C@H](CO)N3CCCCN(S(=O)(=O)c4ccc(OC)cc4)C[C@@H]23)cc1	0
COc1ccc2c3c([nH]c2c1)[C@H](CO)N(Cc1cc(F)ccc1F)CC31CCN(C(=O)CN(C)C)CC1	0
